From ChEMBL document CHEMBL3988442, “University of Dundee, Small-Polar-MMV Screening Library” (2021) come the findings set out here.

This test concerns the target Shiga toxin 2 (Escherichia coli O157:H7) (UniProt P09385+P09386). Put plainly: E. coli 0.157:H7 Shiga Toxin SOP - stx2 screening assay. Particulars: 30 µM. It is filed as functional. Also on record: scale not given: direction of the effect not stated beside the values.
Regarding `COc1ncc(C2CC(=O)NCc3nc4ccccn4c32)cn1` (stereo unspecified), the Percent Effect turned out to be 15%.

For the compound `Cc1ccccc1C1CCCN1C(=O)CN1CC2(CCNCC2)OC1=O` (stereo unspecified), the Percent Effect turned out to be 2.84%.

On to `Cc1cc(C(=O)NCC(C)N2CCc3ccccc32)no1` (stereo unspecified), for which the Percent Effect is -26.5%.

Take `CC(=O)N(Cc1noc(C)n1)C1CCN(Cc2ccccc2C#N)C1` (stereo unspecified): the Percent Effect is -3.66%.

In the case of `O=C(c1ccncc1)N1CCCC2(COCCN(c3ccccc3)C2)C1` (stereo unspecified), the Percent Effect is -1.46%.

For `CC(=O)NC1CCCN(C(=O)c2ccc(Br)cc2O)C1` (stereo unspecified), the Percent Effect was determined as 19.3%.

For `Cc1oc(C(=O)O)cc1S(=O)(=O)Nc1cc(Cl)ccc1F`, the Percent Effect amounted to 17.5%.

For `CCS(=O)(=O)c1ccccc1N1CCC(NC(=O)c2ccc[nH]2)CC1`, the Percent Effect amounted to 9.33%.

Consider `Cc1nn2c(N3CCC(O)C3)cc(-c3ccccc3)nc2c1C` (stereo unspecified), for which the Percent Effect was -33.6%.

As for `O=C(CCNC(=O)c1ccccc1)Nc1ccncc1`, the Percent Effect is -111%.

Consider `c1ccc2sc(CN3CCCC3c3noc(C4CC4)n3)nc2c1` (stereo unspecified), for which the Percent Effect was found to be 3.03%.

Regarding `CC(C)Cc1noc(CN2CCOCC2)n1`, the Percent Effect was 29.5%.

In the case of `O=S(=O)(NCC1CCOc2ccccc2C1)N1CCOCC1` (stereo unspecified), the Percent Effect is -16%.

On to `O=C(c1ccncn1)N1CCO[C@H]2[C@@H](OCc3cccnc3)CC[C@@H]21`, for which the Percent Effect was -37.5%.

For the compound `NC(=O)Nc1cccc(Oc2ccccn2)c1`, the Percent Effect is -11.9%.

As for `CC(O)CN1CCN(C(=O)CN(C)c2ccc(Cl)cn2)CC1` (stereo unspecified), the Percent Effect is -10.6%.

For the compound `CC(=O)N1CCC2(CC1)COCCN2Cc1ccc(F)cc1`, the Percent Effect was -2.06%.

With `CCc1nc(C2CCCN2Cc2nc(C3CC3)no2)no1` (stereo unspecified), the Percent Effect is -6.89%.

Turning to `COCc1nc(C(=O)N2CCCCC2Cn2cc(C)cn2)cs1` (stereo unspecified), the Percent Effect amounted to 5.33%.

Turning to `Cc1nc(C)n(C2CCCN(C(=O)c3ccc(NC4CC4)nc3)C2)n1` (stereo unspecified), the Percent Effect was -7.5%.

As for `COc1ncccc1NC(=O)C1CCS(=O)(=O)C1` (stereo unspecified), the Percent Effect was -37.8%.
